Assays:
[1] = molecular target: Death-associated protein kinase 1 (Homo sapiens) (UniProt P53355); conditions: at 10 µM
[2] = molecular target: Death-associated protein kinase 2 (Homo sapiens) (UniProt Q9UIK4); conditions: at 1 µM
[3] = molecular target: Death-associated protein kinase 2 (Homo sapiens) (UniProt Q9UIK4); conditions: at 10 µM
[4] = molecular target: T1, Serine/threonine-protein kinase DCLK2 (Homo sapiens) (UniProt Q8N568); conditions: at 1 µM
T1 sequence (whole entry): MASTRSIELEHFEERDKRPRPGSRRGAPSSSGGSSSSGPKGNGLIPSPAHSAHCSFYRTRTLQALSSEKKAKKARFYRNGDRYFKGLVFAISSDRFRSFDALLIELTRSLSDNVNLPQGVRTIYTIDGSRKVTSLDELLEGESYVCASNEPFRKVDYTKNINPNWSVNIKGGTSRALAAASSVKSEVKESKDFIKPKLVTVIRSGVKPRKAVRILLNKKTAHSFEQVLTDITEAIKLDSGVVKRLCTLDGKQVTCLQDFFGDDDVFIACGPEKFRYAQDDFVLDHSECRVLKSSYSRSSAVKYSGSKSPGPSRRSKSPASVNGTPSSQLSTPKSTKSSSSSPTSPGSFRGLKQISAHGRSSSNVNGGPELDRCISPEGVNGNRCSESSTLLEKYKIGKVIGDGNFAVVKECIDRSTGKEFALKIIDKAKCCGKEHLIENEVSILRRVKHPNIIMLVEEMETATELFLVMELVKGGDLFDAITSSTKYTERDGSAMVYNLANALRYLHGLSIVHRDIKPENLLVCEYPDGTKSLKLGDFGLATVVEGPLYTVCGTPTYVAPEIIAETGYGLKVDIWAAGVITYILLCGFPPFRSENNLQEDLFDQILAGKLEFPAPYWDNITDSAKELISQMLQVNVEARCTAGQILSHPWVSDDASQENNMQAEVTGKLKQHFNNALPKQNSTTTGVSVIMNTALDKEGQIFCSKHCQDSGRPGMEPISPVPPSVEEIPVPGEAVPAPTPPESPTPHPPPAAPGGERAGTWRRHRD

[5] = molecular target: T1, Serine/threonine-protein kinase DCLK2 (Homo sapiens); conditions: at 10 µM
[6] = molecular target: T2, Discoidin domain-containing receptor 2 (Homo sapiens) (UniProt Q16832); conditions: at 1 µM
T2 sequence (whole entry): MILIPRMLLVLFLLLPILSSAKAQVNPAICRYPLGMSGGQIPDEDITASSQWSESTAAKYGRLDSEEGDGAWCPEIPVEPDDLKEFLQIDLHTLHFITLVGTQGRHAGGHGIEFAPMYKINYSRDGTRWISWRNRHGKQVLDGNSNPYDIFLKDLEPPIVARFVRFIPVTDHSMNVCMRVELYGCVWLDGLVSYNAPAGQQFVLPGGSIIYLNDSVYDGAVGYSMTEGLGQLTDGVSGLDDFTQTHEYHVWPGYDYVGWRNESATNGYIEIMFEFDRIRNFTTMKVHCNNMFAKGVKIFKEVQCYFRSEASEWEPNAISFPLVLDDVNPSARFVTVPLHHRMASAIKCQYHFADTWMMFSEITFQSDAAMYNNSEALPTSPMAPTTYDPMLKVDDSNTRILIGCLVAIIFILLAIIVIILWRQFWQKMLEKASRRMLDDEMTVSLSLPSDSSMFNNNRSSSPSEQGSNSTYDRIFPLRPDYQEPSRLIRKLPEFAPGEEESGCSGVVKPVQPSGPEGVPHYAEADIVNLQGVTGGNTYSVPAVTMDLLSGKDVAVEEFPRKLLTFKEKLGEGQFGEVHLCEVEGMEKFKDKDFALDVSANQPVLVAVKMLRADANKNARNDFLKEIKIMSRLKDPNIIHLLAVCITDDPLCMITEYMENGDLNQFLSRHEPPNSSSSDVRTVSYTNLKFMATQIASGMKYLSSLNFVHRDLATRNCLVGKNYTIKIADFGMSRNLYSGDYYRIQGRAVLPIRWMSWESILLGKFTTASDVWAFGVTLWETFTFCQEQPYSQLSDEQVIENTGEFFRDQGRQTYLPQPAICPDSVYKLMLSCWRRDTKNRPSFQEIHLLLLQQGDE

[7] = molecular target: T2, Discoidin domain-containing receptor 2 (Homo sapiens); conditions: at 10 µM
[8] = molecular target: T3, Myotonin-protein kinase (Homo sapiens) (UniProt Q09013); conditions: at 10 µM
T3 sequence (whole entry): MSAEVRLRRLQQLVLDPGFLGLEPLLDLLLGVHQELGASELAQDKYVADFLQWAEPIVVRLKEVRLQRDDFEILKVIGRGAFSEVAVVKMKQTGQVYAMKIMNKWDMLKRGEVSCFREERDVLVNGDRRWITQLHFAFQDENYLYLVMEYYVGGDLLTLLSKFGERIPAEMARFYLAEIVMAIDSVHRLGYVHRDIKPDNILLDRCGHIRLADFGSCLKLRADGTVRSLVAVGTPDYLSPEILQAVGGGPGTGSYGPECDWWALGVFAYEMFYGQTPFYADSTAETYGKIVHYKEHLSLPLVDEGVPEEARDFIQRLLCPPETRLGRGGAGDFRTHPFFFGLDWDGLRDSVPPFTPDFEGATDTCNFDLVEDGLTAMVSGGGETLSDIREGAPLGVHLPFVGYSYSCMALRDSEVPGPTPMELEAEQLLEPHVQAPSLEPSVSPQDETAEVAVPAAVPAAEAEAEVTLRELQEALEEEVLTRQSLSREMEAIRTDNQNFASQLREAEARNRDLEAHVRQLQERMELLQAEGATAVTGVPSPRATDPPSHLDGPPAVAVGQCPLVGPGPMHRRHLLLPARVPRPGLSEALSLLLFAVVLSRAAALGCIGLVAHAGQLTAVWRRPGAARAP

[9] = molecular target: T4, Serine/threonine-protein kinase 17A (Homo sapiens) (UniProt Q9UEE5); conditions: at 1 µM
T4 sequence (whole entry): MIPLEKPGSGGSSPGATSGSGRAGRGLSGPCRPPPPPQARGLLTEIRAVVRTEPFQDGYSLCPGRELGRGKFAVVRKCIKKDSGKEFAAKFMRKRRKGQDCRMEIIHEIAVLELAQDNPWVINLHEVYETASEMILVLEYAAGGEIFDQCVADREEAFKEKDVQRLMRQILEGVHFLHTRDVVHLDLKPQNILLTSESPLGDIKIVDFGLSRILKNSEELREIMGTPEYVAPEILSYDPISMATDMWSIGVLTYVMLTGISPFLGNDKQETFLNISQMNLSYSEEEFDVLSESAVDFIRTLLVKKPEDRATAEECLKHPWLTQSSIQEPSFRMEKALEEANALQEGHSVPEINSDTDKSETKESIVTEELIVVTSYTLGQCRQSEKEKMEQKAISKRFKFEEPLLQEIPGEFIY

[10] = molecular target: T4, Serine/threonine-protein kinase 17A (Homo sapiens); conditions: at 10 µM
[11] = molecular target: T5, Dual specificity tyrosine-phosphorylation-regulated kinase 2 (Homo sapiens) (UniProt Q92630); conditions: at 1 µM
T5 sequence (whole entry): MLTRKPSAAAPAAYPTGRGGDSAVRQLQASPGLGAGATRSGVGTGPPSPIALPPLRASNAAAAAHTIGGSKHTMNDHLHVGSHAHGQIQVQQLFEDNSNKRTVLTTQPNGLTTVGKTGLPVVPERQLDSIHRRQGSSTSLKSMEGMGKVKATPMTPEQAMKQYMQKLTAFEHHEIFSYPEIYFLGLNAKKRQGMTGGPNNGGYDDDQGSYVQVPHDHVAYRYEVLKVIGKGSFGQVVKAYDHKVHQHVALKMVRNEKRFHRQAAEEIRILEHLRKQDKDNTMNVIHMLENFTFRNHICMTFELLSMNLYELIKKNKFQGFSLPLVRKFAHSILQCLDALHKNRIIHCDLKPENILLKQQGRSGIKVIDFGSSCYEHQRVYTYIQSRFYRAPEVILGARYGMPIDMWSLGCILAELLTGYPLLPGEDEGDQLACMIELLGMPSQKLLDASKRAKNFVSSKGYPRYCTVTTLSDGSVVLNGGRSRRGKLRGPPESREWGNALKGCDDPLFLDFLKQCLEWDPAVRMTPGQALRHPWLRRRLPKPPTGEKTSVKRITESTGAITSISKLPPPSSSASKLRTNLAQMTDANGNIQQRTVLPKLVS

[12] = molecular target: T5, Dual specificity tyrosine-phosphorylation-regulated kinase 2 (Homo sapiens); conditions: at 10 µM
[13] = molecular target: Epidermal growth factor receptor (Homo sapiens) (UniProt P00533); conditions: at 1 µM
Chain of Epidermal growth factor receptor (Homo sapiens) (P00533 whole entry): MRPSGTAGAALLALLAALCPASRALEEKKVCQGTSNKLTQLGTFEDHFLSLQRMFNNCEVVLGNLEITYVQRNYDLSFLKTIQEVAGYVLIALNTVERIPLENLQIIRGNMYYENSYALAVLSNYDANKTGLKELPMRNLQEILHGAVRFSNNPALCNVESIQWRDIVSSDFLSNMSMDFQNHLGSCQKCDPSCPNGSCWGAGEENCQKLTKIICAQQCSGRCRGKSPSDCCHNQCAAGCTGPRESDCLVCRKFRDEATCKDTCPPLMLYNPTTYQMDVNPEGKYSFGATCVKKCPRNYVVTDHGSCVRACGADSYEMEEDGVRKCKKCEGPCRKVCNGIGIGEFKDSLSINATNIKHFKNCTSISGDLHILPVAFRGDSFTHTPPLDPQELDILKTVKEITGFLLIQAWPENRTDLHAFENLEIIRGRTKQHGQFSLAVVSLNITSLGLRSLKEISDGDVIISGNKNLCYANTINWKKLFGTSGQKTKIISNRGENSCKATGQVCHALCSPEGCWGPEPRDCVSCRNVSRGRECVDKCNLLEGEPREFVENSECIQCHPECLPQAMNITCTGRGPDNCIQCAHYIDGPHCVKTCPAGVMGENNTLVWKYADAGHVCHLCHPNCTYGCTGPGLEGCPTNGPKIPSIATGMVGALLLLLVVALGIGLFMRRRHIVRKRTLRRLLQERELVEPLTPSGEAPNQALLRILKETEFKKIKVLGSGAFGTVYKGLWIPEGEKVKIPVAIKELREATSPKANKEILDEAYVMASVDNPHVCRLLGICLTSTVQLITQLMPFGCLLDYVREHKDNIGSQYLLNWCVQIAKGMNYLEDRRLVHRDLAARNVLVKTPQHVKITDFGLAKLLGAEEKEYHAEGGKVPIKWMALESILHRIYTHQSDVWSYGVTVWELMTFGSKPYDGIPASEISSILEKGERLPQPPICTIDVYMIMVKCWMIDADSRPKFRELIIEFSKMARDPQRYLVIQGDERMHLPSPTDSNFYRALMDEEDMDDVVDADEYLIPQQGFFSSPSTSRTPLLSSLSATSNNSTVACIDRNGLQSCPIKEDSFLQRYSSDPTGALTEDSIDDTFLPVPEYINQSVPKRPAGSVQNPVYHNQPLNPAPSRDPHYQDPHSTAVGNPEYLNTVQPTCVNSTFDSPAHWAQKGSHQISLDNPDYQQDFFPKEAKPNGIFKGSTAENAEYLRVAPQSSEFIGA

[14] = molecular target: T6, Ephrin type-A receptor 1 (Homo sapiens) (UniProt P21709); conditions: at 1 µM
T6 sequence (whole entry): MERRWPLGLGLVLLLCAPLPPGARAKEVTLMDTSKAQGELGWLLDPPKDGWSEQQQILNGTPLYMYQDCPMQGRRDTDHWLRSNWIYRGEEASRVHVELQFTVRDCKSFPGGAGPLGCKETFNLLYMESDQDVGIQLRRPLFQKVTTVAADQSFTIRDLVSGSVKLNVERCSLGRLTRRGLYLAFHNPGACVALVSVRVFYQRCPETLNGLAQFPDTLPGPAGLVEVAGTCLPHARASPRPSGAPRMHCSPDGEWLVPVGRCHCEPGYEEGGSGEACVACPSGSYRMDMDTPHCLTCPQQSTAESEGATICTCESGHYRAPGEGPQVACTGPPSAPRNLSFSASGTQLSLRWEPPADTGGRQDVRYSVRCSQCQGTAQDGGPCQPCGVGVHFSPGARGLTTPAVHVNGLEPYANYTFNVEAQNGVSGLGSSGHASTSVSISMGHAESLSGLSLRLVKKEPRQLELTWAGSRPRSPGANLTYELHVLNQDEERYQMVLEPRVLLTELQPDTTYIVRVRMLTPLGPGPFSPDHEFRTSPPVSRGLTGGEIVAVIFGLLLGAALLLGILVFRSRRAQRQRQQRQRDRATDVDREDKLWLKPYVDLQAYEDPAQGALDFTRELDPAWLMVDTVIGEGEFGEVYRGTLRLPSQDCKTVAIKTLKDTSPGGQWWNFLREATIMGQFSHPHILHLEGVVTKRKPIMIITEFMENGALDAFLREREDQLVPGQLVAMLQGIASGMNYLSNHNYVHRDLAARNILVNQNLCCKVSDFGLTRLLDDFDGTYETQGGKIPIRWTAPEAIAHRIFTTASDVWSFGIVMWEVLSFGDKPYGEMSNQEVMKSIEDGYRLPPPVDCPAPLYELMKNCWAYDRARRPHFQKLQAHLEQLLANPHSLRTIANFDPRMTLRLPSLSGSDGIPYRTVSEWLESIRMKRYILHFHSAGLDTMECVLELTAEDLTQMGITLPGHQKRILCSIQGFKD

[15] = molecular target: T6, Ephrin type-A receptor 1 (Homo sapiens); conditions: at 10 µM
[16] = molecular target: Ephrin type-A receptor 2 (Homo sapiens) (UniProt P29317); conditions: at 1 µM
Chain of Ephrin type-A receptor 2 (Homo sapiens) (P29317 whole entry): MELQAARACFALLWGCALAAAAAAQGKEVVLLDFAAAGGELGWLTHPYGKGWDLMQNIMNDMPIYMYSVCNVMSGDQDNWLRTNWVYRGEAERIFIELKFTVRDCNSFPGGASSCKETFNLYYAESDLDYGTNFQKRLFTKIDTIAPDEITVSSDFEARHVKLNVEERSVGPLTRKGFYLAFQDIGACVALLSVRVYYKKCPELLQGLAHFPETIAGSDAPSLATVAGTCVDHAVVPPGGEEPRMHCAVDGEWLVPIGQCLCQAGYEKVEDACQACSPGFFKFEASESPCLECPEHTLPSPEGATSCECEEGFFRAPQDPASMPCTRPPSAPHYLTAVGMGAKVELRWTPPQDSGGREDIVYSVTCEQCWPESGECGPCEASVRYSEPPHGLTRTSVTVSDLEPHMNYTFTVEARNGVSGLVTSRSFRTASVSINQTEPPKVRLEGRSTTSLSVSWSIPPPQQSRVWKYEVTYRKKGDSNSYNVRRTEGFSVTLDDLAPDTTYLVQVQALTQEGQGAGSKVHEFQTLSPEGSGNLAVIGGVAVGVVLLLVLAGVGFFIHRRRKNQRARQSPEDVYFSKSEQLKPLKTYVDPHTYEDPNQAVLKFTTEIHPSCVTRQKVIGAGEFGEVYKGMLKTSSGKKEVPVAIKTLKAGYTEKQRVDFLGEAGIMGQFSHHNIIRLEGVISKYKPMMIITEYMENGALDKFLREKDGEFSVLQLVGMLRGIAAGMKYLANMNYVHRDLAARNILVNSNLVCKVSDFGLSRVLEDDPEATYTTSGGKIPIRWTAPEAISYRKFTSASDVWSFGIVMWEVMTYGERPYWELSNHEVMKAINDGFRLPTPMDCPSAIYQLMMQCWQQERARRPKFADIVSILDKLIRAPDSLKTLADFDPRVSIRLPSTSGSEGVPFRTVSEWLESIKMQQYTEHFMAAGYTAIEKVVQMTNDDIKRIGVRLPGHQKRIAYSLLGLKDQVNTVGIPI

[17] = molecular target: Ephrin type-A receptor 2 (Homo sapiens) (UniProt P29317); conditions: at 10 µM
[18] = molecular target: T7, Ephrin type-A receptor 3 (Homo sapiens) (UniProt P29320); conditions: at 1 µM
T7 sequence (whole entry): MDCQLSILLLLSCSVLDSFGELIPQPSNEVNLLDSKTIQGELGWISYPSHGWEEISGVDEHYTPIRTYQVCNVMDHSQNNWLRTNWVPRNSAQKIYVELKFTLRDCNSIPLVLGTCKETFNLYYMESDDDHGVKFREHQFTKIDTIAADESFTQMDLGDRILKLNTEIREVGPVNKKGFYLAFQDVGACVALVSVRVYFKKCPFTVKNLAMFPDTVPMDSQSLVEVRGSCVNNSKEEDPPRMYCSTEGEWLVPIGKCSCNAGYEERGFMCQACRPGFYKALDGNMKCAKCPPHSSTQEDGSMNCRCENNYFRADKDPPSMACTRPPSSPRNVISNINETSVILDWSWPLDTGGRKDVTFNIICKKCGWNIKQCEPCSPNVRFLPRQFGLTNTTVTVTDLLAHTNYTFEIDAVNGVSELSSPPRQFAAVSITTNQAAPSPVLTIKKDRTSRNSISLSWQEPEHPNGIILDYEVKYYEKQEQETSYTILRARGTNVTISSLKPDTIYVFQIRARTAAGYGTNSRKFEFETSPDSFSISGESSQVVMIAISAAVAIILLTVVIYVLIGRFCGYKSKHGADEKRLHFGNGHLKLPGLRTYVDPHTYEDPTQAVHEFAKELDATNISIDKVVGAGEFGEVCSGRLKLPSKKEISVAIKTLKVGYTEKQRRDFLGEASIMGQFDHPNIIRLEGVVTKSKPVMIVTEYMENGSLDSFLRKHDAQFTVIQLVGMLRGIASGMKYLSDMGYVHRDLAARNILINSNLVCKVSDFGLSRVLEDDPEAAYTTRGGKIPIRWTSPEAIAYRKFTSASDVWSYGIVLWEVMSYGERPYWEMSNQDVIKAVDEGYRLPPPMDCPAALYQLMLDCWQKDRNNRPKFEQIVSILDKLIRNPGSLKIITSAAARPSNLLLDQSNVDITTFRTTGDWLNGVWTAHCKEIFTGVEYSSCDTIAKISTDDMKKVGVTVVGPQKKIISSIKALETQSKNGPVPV

[19] = molecular target: T3, Myotonin-protein kinase (Homo sapiens); conditions: at 1 µM

Chain of Death-associated protein kinase 1 (Homo sapiens) (P53355 whole entry, looked up): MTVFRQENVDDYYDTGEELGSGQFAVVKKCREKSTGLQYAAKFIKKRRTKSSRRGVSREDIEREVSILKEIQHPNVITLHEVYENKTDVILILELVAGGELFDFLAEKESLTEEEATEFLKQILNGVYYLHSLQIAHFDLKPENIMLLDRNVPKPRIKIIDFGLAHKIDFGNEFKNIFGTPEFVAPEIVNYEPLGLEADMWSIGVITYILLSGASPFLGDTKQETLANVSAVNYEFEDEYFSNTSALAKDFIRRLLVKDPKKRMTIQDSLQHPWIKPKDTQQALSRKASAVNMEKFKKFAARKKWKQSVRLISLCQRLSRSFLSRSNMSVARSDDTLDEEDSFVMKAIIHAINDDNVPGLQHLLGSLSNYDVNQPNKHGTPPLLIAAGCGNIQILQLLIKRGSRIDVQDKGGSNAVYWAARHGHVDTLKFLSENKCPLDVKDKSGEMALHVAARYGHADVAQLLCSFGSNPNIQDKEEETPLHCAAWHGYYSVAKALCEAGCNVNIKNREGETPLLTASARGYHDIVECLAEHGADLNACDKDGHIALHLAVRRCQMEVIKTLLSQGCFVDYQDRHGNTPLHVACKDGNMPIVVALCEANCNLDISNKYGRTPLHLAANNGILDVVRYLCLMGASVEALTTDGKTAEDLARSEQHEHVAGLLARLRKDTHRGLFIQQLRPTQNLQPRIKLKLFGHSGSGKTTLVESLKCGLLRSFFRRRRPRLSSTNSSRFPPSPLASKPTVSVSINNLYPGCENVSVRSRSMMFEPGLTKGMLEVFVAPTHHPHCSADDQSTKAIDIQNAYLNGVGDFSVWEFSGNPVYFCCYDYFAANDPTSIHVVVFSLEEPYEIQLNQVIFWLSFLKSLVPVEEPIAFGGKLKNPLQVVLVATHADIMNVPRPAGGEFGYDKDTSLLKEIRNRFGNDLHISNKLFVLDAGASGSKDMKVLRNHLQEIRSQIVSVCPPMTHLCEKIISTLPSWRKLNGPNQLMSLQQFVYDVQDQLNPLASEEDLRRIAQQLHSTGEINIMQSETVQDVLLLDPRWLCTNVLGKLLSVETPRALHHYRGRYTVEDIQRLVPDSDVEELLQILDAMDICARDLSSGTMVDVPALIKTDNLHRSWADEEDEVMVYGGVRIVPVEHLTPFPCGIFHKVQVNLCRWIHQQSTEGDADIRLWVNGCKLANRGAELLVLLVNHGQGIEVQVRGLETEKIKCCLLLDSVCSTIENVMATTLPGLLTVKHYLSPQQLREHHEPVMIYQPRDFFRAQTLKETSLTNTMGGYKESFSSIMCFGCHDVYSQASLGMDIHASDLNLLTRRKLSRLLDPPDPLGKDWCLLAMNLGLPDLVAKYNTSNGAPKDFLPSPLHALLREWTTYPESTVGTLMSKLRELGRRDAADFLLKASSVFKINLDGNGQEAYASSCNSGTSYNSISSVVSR
Chain of Death-associated protein kinase 2 (Homo sapiens) (Q9UIK4 whole entry, looked up): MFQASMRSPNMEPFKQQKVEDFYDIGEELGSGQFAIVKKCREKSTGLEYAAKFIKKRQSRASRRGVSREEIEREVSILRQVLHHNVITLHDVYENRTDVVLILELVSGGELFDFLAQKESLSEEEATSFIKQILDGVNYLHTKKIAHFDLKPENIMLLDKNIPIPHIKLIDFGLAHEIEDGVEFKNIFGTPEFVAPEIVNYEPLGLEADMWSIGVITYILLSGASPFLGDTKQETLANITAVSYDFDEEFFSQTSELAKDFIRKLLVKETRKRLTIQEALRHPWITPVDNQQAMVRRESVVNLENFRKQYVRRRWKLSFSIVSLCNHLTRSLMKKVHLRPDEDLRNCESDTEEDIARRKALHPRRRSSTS

SMILES	residual activity [1] [%]	residual activity [2] [%]	residual activity [3] [%]	residual activity [4] [%]	residual activity [5] [%]	residual activity [6] [%]	residual activity [7] [%]	residual activity [8] [%]	residual activity [9] [%]	residual activity [10] [%]	residual activity [11] [%]	residual activity [12] [%]	residual activity [13] [%]	residual activity [14] [%]	residual activity [15] [%]	residual activity [16] [%]	residual activity [17] [%]	residual activity [18] [%]	residual activity [19] [%]
CO[C@@H]1[C@H](N(C)C(=O)c2ccccc2)C[C@H]2O[C@]1(C)n1c3ccccc3c3c4c(c5c6ccccc6n2c5c31)C(=O)NC4	72	71	54	75	38	106	69	90	16	9	90	88	101	87	81	97	95	97	
CC(C)n1cnc2/c(=N/c3cccc(Cl)c3)nc(NCCO)[nH]c21	94	104	98	103	94	94	93	74		83	95	69		86	42	82	65	82	124
COc1cccc(-c2cc(=O)c3ccccc3o2)c1N	90	99	99	107	120	91		96	101	70	100	94		99	92	97	117	110	122
c1ccc(-c2n[nH]cc2-c2ccnc3ccccc23)nc1	88	103			101	102	98	140			89	104		90	90	102	95	99	127

Reference: ChEMBL document CHEMBL2218924, “A broad activity screen in support of a chemogenomic map for kinase signalling research and drug discovery” (Biochem J, 2013)
